# Screening data: PubChem, National Center for Advancing Translational Sciences (NCATS)
# Only some compounds are listed: those with a hit (about 21% of all), similar ones and a draw of the others.
# D3 antag – D3 dopamine receptor (human) antagonism | D3R cells, DiscoveRx beta-arrestin luminescence, antagonist mode; active compounds read low | max response, negative = inhibition, % | actives 2.5% (n = 360,000) | AID 652054; in the data active = max response below about -50%; inconclusive = no clear call, values can overlap the other calls; note: % is set by controls: 0 for no effect and ±100 for the full control effect
# Target sequence (P35462 whole entry, looked up): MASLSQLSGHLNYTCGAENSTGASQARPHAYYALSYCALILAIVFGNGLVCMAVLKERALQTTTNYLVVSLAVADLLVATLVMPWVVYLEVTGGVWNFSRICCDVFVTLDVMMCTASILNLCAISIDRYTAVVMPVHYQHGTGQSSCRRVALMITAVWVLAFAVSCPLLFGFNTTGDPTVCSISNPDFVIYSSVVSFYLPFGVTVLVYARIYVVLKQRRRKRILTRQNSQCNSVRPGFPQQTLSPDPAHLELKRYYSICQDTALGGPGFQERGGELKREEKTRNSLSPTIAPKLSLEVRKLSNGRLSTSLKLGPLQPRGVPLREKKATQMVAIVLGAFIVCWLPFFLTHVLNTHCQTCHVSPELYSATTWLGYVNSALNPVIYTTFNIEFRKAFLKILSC
#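 Cells plated overnight at 1500 cells/well, then exposed to library compounds with dopamine controls for 90 minutes at 37 degrees C. DiscoveRx reagent added for 30–60 minutes at room temperature; luminescence read, quantitative HTS format.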
# DT40 TDP1 no CPT – qHTS for Inhibitors of human tyrosyl-DNA phosphodiesterase 1 (TDP1): qHTS in cells in absence of CPT; Potency, µM (series often up to 46.2 µM), for the others: at the top dose activity change, negative = growth inhibition, actives largely listed as inhibitors; actives 15% (n = 420,000); DT40 Tdp1-/- hTDP1 cells, no CPT, ATP luminescence, 48 h; note: potency is the fitted concentration of half-maximal effect; % is set by controls: 0 for no effect and ±100 for the full control effect; nearly all actives have a fitted effect of over 55% in size
#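 DT40 Tdp1-/-;hTDP1 cells, no CPT (DMSO vehicle only), 400 cells/well; compounds pin-transferred; ≥48 hr, 37 °C; CellTiter-Glo 30 min RT dark, luminescence read.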
# IL1B secr inh – inhibitors of inflammasome signaling (IL-1 beta secretion); THP-1 LPS/ATP IL-1B secretion, AlphaLISA, 16 h; active compounds read low; activity change, % at 57.5 µM; actives 4.7% (n = 360,000); AID 743279; in the data active = activity change below about -50%; inconclusive = mostly about -30% to -49%; note: % is set by controls: 0 for no effect and ±100 for the full control effect
#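 Secreted IL-1B measured by AlphaLISA bead assay after 16 h compound exposure of THP-1 cells; compounds (final up to 57.5 uM) added 1 h before LPS (250 ng/mL) and ATP (1.25 mM) stimulation; lower signal means less secretion.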
# D3 ag – agonists of human D3 dopamine receptor; P35462; D3R DiscoveRx beta-arrestin cells, luminescence, 90 min; max activation, %; actives 0.58% (n = 410,000); AID 652048; in the data active = max activation above about 30%; note: 0% is about no effect
#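 Agonist-mode cell screen: cells plated at 1500/well and incubated overnight at 37 °C, then exposed to library compounds for 90 min at 37 °C. Detection reagent was added for 30–60 min at room temperature, and luminescence was read.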
# TDP1 cell CPT – growth inhibition of DT40 Tdp1-/-;hTDP1 cells with camptothecin (screen for TDP1 inhibitors); chicken DT40 Tdp1-/-;hTDP1 cells + 20 nM CPT, ATP luminescence, 48 h; Potency, µM (titrated, usually from 46.2 µM), for the others: at the top dose activity change, negative = growth inhibition, usual class: inhibitors; actives 12% (n = 420,000); note: potency is the fitted concentration of half-maximal effect; % is set by controls: 0 for no effect and ±100 for the full control effect; nearly all actives have a fitted effect of over 55% in size
#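 Chicken DT40 Tdp1-/- cells complemented with human TDP1, 400 cells/well, exposed to compounds plus 20 nM camptothecin for at least 48 h at 37 C; viability read as ATP content by CellTiter-Glo luminescence.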
# ClpP mod – qHTS Assay for Activators of ClpP | ATP-dependent Clp protease proteolytic subunit (Bacillus subtilis (strain 168)), P80244 | purified B. subtilis ClpP, FRET peptide cleavage, 20 min | Potency, µM (titrated, usually from 57.5 µM), inactives show top-dose activity change, negative = active | actives 1.9% (n = 340,000) | AID 651965, 2013; active = well fitted falling curve with a large enough effect; inconclusive = small, poorly fitted or top-dose-only effect; inactive = no such curve, though single readings can be large or run the other way; note: potency is the fitted concentration of half-maximal effect; the source files actives as falling curves though it sought activators and does not explain the sign; nearly all actives have a fitted effect of over 65% in size
# Target sequence (P80244 whole entry, looked up): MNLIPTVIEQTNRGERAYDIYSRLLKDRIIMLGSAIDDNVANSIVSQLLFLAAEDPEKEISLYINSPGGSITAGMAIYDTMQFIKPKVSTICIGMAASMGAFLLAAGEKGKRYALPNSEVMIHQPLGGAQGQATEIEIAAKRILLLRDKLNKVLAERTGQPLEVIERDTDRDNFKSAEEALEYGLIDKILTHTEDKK
#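 Buffer: 100 mM Tris/HCl pH8, 100 mM KCl, 0.05% low protease BSA, 2.5% glycerol, 0.01% Tween-20. ClpP 10 microg/mL final; 20 min RT; delta FRET normalized to ADEP and DMSO controls.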
# Numbers without * were called inactive; ? = inconclusive; . = no result shown. Unless noted, calls come from the whole dose curve; as a rule, active = well fitted inhibition curve with a large enough effect; inconclusive = small, poorly fitted or top-dose-only effect; inactive = flat fitted curve, though single readings scatter.
SMILES,D3 antag,DT40 TDP1 no CPT,IL1B secr inh,D3 ag,TDP1 cell CPT,ClpP mod
Cc1nnc(NC(=O)C2CCN(S(=O)(=O)c3cc([N+](=O)[O-])ccc3Cl)CC2)o1,-16.4,13.3%,9.4,1.7,-23.8%,-0.7%
Cc1ccc(S(=O)(=O)N2CCOCC2)cc1NC(=O)CNC(C)c1ccccc1 (configuration not stated),-14.0,-4.4%,0.6,-9.8,7.7%,4.6%
COc1ccc(CCNC(=O)CN(c2cc(C(F)(F)F)ccc2Cl)S(C)(=O)=O)cc1,.,?,.,8.8,4.9%,0.8%
Cc1ccc(-c2nn(-c3ccccc3)cc2/C=N/NC(=O)CSc2nnc(C)n2-c2ccccc2)cc1,4.5,?,-62.1*,8.7,?,-5.5%
CCOc1ccccc1-c1cc(C(=O)N/N=C/c2cccnc2)c2ccccc2n1,24.4,1.46µM*,-5.9,-10.7,?,.
CC(=O)Nc1ccc(-c2csc(NNC(=O)c3ccc(C)cc3)n2)cc1,-7.2,10.3µM*,-12.4,2.4,13µM*,0.0%
NC(=O)N=Nc1c(O)[nH]c2ccc([N+](=O)[O-])cc12,-5.6,9.9%,33.4,-4.8,4.2%,0.6%
COC(=O)[C@@H]1CCCN1C(=O)[C@@H](NC(=O)OC(C)(C)C)C(C)C,8.2,-10.4%,15.1,7.3,-23.6%,1.1%
O=C1c2[nH]nc(-c3ccccc3O)c2C(c2ccccc2)N1Cc1ccco1 (configuration not stated),?,20.6µM*,-25.9,0.1,23.1µM*,-4.2%
O=C(C1CCCCC1)N(Cc1cccnc1)c1nc2ccc(F)cc2s1,.,?,.,-11.3,?,-2.0%
Cc1c(/C=N/NC(=O)c2cccs2)c2ccccc2n1Cc1ccccc1Cl,-3.1,20.6µM*,27.6,-10.2,16.4µM*,.
CN(C)c1ncc2nc(-c3cccc(C#N)c3)c(=O)n(CCC#N)c2n1,.,11.7%,.,.,20.3%,.
Cc1nc2cnc(N3CCNCC3)nc2n(CCC#N)c1=O,.,8.7%,.,.,1.2%,.
O=C(Nc1ccccc1)Nc1nncs1,10.0,?,-16.3,2.2,?,-3.1%
COc1ccc(C(=O)C2CCCN(Cc3cc(Cl)ccc3O)C2)c(OC)c1 (configuration not stated),-54.4*,?,-65.4*,-19.7,?,.
Cn1cc([N+](=O)[O-])c(C(=O)Nc2nccs2)n1,-13.3,13.3%,-98.0*,-1.6,4.0%,-1.0%
CCn1c(SCC(=O)Nc2cc(OC)ccc2OC)nnc1C1CCCCC1,-28.7,-24.7%,-23.6,-5.8,29.1µM*,-1.0%
Cc1cc(C(=O)COc2ccccc2C(N)=O)c(C)n1C1CC1,-6.1,?,-5.8,1.7,?,0.4%
Oc1ccc(N2CCN(c3ncnc4sc(-c5ccccc5)cc34)CC2)cc1,6.6,23.1µM*,-69.8*,-1.0,?,.
Cc1ccc(/C=N/Nc2ccc(Cl)nn2)cc1,-2.9,-25.6%,-10.9,2.2,-23.0%,-0.5%
CCn1cnnc1SCC(=O)Nc1ccccc1C(=O)NC1CC1,0.0,-18.6%,23.4,-11.5,-13.1%,1.8%
COc1ccc(C(=O)c2ccc(OC)cc2OC)cc1,0.0,5.8µM*,34.3,6.1,-102.5%,.
CS(=O)(=O)Nc1cccc(-c2nc(N3CCOCC3)c3ccccc3n2)c1,.,-20.1%,.,.,-12.4%,.
O=C1C=C(Nc2ccc(Cl)cc2)CC(c2ccccc2)C1 (configuration not stated),-26.0,11.6µM*,7.6,-15.7,20.6µM*,1.1%
COC(=O)c1cccc(N2C(=O)C[C@](Sc3ccc(C)cc3)(C(=O)OC)[C@H]2c2ccccc2)c1,135.0,23.1µM*,7.0,22.8,?,-5.2%
SMILES,D3 antag,DT40 TDP1 no CPT,IL1B secr inh,D3 ag,TDP1 cell CPT,ClpP mod
OC(Cn1cncn1)c1ccc(Cl)cc1 (configuration not stated),14.9,1.0%,9.7,2.1,3.8%,4.7%
COc1ccccc1-c1c(C#N)c(N)nc2c1CCc1ccccc1-2,0.6,6.51µM*,63.5,0.3,6.51µM*,1.78µM*
O=C(Cn1cc(S(=O)(=O)Cc2cccc(Cl)c2)c2ccccc21)NCc1ccccc1Cl,.,?,.,-4.2,?,-2.6%
Cc1cccc(OCC(=O)NC2CCCc3ccccc32)c1C (configuration not stated),15.1,16.4µM*,25.4,-1.2,?,-0.7%
CC(C)c1ccc(CN2CCN(C(=O)CCl)CC2)cc1,-22.0,0.731µM*,-99.7*,-0.3,1.16µM*,-2.2%
CC(=O)c1cccc(NC(=O)C(C)OC(=O)C2=NNC(=O)CC2)c1 (configuration not stated),-6.5,-16.1%,12.1,-5.9,-23.9%,0.0%
O=C(Nc1cccc(NC(=O)c2cccs2)c1)c1ccc(Br)o1,?,20.6µM*,-11.1,-10.4,-24.9%,-2.8%
CC(C)Oc1ccc(-c2nc3c(C#N)c[nH]n3c2NC2CCCCC2)cc1,.,23.1µM*,.,-15.6,?,1.6%
Cc1c(OCC(=O)C(C)(C)C)ccc2c(-c3ccccc3)cc(=O)oc12,5.3,16.4µM*,-63.5*,-0.1,?,?
Cc1onc(-c2ccccc2)c1C(=O)OCC(=O)Nc1ccccc1Cl,-23.5,18.4µM*,-1.0,-13.7,?,0.0%
CC(C)c1ccc(OCC(O)CN2CCCC2)cc1 (configuration not stated),-7.2,-15.4%,7.3,-12.6,-4.0%,.
Cc1oc(-c2cc(F)ccc2F)nc1CN1CCN(c2ncnc3ccccc23)CC1,?,20.6µM*,-29.4,0.6,11.6µM*,-2.6%
O=C(CNC(=O)c1ccc(S(=O)(=O)N2CCCC2)cc1)N/N=C/c1c(Cl)cccc1Cl,0.1,?,-58.0*,4.6,?,-5.0%
C=CCN1C=CC(=C/C=C(/C#N)C(=O)OCC)C=C1,-27.6,-10.6%,-28.7,-16.4,4.0%,0.2%
CCOC(=O)N1CCN(C(C(=O)NC2CCCC2)c2ccco2)CC1 (configuration not stated),5.7,-1.3%,12.1,2.2,?,2.2%
O=C(NCCc1ccccc1)[C@@H]1CC=C[C@@H]2CCN(Cc3ccccc3)C(=O)[C@@H]21,12.2,?,3.5,4.0,?,-2.5%
